Screening results (PubChem)
PINK1 expr mod = A Quantitative High throughput Screen to Identify Chemical Modulators of PINK1 Expression; PINK1 immunofluorescence, high-content cytometry, 24 h; Potency, µM (top dose mostly 76.6 µM), for inactives: at the top dose activation (PINK1 increase), most hits filed as activators; 410,000 tested, 0.2% active; active means well fitted activation curve with a large enough effect; inconclusive means small, poorly fitted or top-dose-only effect; cell line not stated here; further: % of control where 0% means no effect; nearly all actives have a fitted effect of over 65% in size
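Readout is PINK1 immunofluorescence, quantified alongside mitochondrial, cell and nuclear markers by laser-scanning microplate cytometry. Cells from a stable line were exposed to compound titrations (5 concentrations) for 24 hours, with CCCP controls.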
TSG101-PTAP inh = qHTS Assay for Iinhibitors of HIV-1 Budding by Blocking the Interaction of PTAP/TSG101; Tumor susceptibility gene 101 protein (Homo sapiens), Q99816; Fluorescence polarization, FITC-PTAP peptide / Tsg101 binding; Potency, µM (doses to about 115 µM), for inactives: at the highest dose activity change, negative = inhibition, hits mostly inhibitors; 340,000 tested, under 10 active; active means well fitted inhibition curve with a large enough effect in the main read-out, with a control signal flat, not every such curve was filed as active; inconclusive means small, poorly fitted or top-dose-only effect, or effect the other way, or a change in a side signal; inactive means no such curve, though single readings can be large or run the other way; further: % of control where 0% means no effect
Target sequence (Q99816 whole entry, looked up): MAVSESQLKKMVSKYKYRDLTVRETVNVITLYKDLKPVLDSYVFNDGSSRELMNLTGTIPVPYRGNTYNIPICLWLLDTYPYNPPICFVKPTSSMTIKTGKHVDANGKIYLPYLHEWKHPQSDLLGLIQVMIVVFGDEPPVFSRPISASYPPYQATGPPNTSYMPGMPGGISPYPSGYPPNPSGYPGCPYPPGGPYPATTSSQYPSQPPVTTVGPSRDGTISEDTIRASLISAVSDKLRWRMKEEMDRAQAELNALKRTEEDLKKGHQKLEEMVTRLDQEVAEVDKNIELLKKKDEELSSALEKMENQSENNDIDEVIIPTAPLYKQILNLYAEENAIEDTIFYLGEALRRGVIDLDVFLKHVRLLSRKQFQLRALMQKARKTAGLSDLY
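Compounds were pin-transferred onto Tsg101 binding domain (10 uM final) in HEPES pH 7.5 buffer, then FITC-PTAP peptide was added at 50 nM final. After 20 min at RT, polarization reported peptide displacement across a qHTS concentration series.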
KB-V1 MDR tox = qHTS assay for MDR1-selective chemotherapeutics: Primary screen using the drug-selected MDR subline cells KB-V1 | KB-V1 MDR cells viability, CellTiter-Glo, 72 h | Potency, µM (doses to about 46.1 µM), hits mostly cytotoxic | 400,000 tested, 3.4% active; further: on the % scale 0 is the no-effect control and ±100 the full control effect; nearly all actives have a fitted effect of over 60% in size
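Potencies derive from concentration-effect curves fitted to normalized luminescence (CellTiter-Glo) of KB-V1 cells treated for 72 h at 37 degrees C in phenol-red-free DMEM containing 10% FBS.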
KB-3-1 tox = qHTS assay for MDR1-selective chemotherapeutics: Primary screen using the parental adenocarcinoma cell KB-3-1. 400,000 tested, 1.4% active. KB-3-1 viability, CellTiter-Glo ATP luminescence, 72 h. Potency, µM (doses to about 46.1 µM), actives largely listed as cytotoxic. AID 1347075, 2019; further: on the % scale 0 is the no-effect control and ±100 the full control effect; nearly all actives have a fitted effect of over 60% in size
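KB-3-1 parental drug-naive adenocarcinoma cells in DMEM/10% FBS, incubated 72 h at 37 C with pin-transferred compounds across a concentration series. Viability by CellTiter-Glo luminescence; concentration-response curves fitted after normalization.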
SW480 rereplic = A quantitative high throughput screen for small molecules that induce DNA re-replication in SW480 colon adenocarcinoma cells; SW480 DNA re-replication, Hoechst DNA content imaging, 48 h; 340,000 tested, 1.8% active; Potency, µM (doses to about 46.1 µM), for inactives: at the highest dose re-replication activation, actives largely listed as activators; further: % of control where 0% means no effect; nearly all actives have a fitted effect of over 55% in size
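Treated cells incubate 48 hr (37 C, 5% CO2), are stained 40 min with Hoechst, and nuclear fluorescence is enumerated; a rise in nuclei with high DNA signal marks re-replication.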
MCF10A rerep = A quantitative high throughput screen for small molecules that induce DNA re-replication in MCF 10a normal breast cells; MCF 10A DNA re-replication, Hoechst nuclear intensity, 48 h; Potency, µM (titrated, usually from 46.1 µM), inactives show at the top dose activity, positive = re-replication, hits mostly activators; 350,000 tested, 2.9% active; further: % of control where 0% means no effect; nearly all actives have a fitted effect of over 50% in size
Active calls of the source: *; i = inactive; ? = inconclusive; . = not tested or not shown; [ ] = remark or other dose. Most compounds without a hit are left out; they make up all but 6.8% or so of the library. Unless noted, the call rests on the fitted dose curve; in most records, active means well fitted curve in the direction sought with a large enough effect; inconclusive means small, poorly fitted or top-dose-only effect, or another doubt; inactive means no such curve, though single readings can be large; an effect the other way counts as inactive or inconclusive. Potency means the concentration at half of the fitted maximal effect.

SMILES	PINK1 expr mod	TSG101-PTAP inh	KB-V1 MDR tox	KB-3-1 tox	SW480 rereplic	MCF10A rerep
O=CNc1ccc2c3c(cccc13)-c1ccccc1-2	3%	-6%	?	i	2.3µM*	?
COc1ccc(-c2cnnn2-c2ccc(NC(=O)c3ccccc3OC)cc2)cc1	1%	.	i	?	.	.
CCN(CC)c1ccc(-c2nn3c(-c4cccnc4)nnc3s2)cc1	1%	-2%	7.3µM*	21µM*	21µM*	5.2µM*
CCCc1nnc(NC(=O)Nc2ccccc2OC)s1	3%	1%	18µM*	i	1%	0%
Cc1ccn2c(NC3CCCCC3)c(-c3ccc(SC4CCCCC4)cc3)nc2c1	?	.	18µM*	?	.	.
Cc1ccc(C)c(NC(=O)CSc2nncn3c2cc2sccc23)c1	1%	.	.	.	.	.
O=[N+]([O-])c1cc(C(F)(F)F)cc([N+](=O)[O-])c1NCCCNc1ccc([N+](=O)[O-])c2cccnc12	-3%	-3%	10µM*	i	?	-3%
CC(=O)NCc1ccc(-c2nc3ccccc3s2)cc1	-1%	-6%	i	i	-39%	5%
CCCCn1c(O)c(/C=C2\C=NN=C2c2ccccc2)sc1=S	-4%	-1%	i	i	?	10µM*
Cc1cccc(N(C)c2nc3ccc(C)cc3n3cnnc23)c1	1%	.	i	i	.	.
Cc1cccc(NC(=O)C2CCCN2S(=O)(=O)c2ccc3nc(-c4ccccc4)[nH]c3c2)c1 (stereo unspecified)	1%	.	.	.	.	.
CN(C)CCCNc1cc(-c2ccccc2)nc2cc(-c3cccc(F)c3)nn12	-1%	-1%	?	?	?	21µM*
O=[N+]([O-])c1ccc(O)c(Nc2ncnc3ccc(Br)cc23)c1	?	-7%	i	?	?	13µM*
CC(C)c1ccc2c(c1)C1(NN=C(c3ccccc3)S1)C(=O)N2 (stereo unspecified)	?	-7%	i	?	8.2µM*	1.3µM*
Cc1sc2nc(SCc3nnc(-c4cccs4)o3)n(C3CCCC3)c(=O)c2c1C	-3%	0%	21µM*	i	15%	?
CCOc1ccc(CNC(=O)C2CCN(S(=O)(=O)c3cn(C)cn3)CC2)cc1	1%	.	.	.	.	.
Cc1cc(C)c(S(=O)(=O)NCC(c2ccco2)N2CCN(c3ccccc3)CC2)c(C)c1 (stereo unspecified)	1%	.	.	.	.	.
Cc1cc(C)c2c(-n3cccc3)c(C(=O)NCCc3ccc(Cl)cc3)sc2n1	1%	.	.	.	.	.
COc1ccc(Nc2oc(-c3ccco3)nc2S(=O)(=O)c2ccc(F)cc2)cc1	1%	0%	i	i	?	15µM*
COc1cc2c(cc1NC(=O)C(C)Oc1ccccc1)oc1ccccc12 (stereo unspecified)	4%	.	i	i	.	.
Cc1ccc(SCc2ccc(C(=O)NCc3ccncc3)cc2)cc1	7%[38.3 µM]	-3%	18µM*	i	8%	-8%
CC(=O)N(Cc1cccnc1)c1nc2c(C)c(C)ccc2s1	-2%	.	i	i	.	.
